About 480 (40%) of roughly 1,200 compounds were called active. No rule for the calls is given here. So high a share suggests a set chosen from earlier hits. Not all results are given here. Potency and affinity values are given separately.
Assay: viability loss in human hepatoma cells – cell-based, CellTiter-Glo luminescence, cherry-pick, set 2, cytotoxicity control, dose response (AID 743395);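 also: 0% = neutral control wells and -100% = positive control wells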
Conditions: HepG2 viability, CellTiter-Glo ATP luminescence, 72 h; series mostly up to 26 µM; activity change, negative = cytotoxicity: at the top concentration

SMILES | activity change, negative = cytotoxicity
CC(=O)OC1CCC2(C)C(=CCC3C2CCC2(C)C3CC3ON=C(C)C32)C1 (stereo not drawn) | -4.59% (inactive)
Cc1ccc(S(=O)(=O)N2C[C@H]3[C@H]4C(=O)N(C)C(=O)[C@H]4CC(=O)[C@H]3[C@@H]2c2ccccc2F)cc1 | 11.8% (inactive)
CCCNC(=O)N1C[C@@H]2[C@H](c3ccccc31)[C@H](CO)N2Cc1ccc(OC)cc1 | -1.83% (inactive)
NS(=O)(=O)c1cc(Cl)c(Cl)c(S(N)(=O)=O)c1 | -6.58% (inactive)
CC(C)NC(=O)NC(=O)COC(=O)c1ccc(S(=O)(=O)Nc2ccccc2)cc1 | -0.043% (inactive)
COc1ccc(CC(=O)NC(c2ccccc2)c2ccc(C)cc2)c(OC)c1 (stereo not drawn) | 15.1% (inactive)
Cc1cc(-c2ccccc2)nc(N(C)NC(=O)C2CC2)c1S(C)(=O)=O | -8.74% (inactive)
O=C(COC(=O)c1cc([N+](=O)[O-])ccc1N1CCOCC1)Nc1c(Cl)cccc1Cl | -4.02% (inactive)
CCc1cccc(NC(=O)COC(=O)c2cc([N+](=O)[O-])ccc2N2CCOCC2)c1 | -15.3% (inactive)
COc1ccc(C(=O)c2cc([N+](=O)[O-])ccc2N2CCN(C)CC2)cc1 | -26.3% (inactive)
C[C@@H]1CN([C@H](C)CO)S(=O)(=O)c2ccc(/C=C/c3ccccc3)cc2O[C@H]1CN(C)C(=O)NC1CCCCC1 | -16.1% (inactive)
COc1cccc(/C=N/NC(=O)C(=O)N/N=C/c2cccc(OC)c2O)c1O | 10.6% [at 8 µM] (inactive)
C#CCN(C)CCCOc1ccc(Cl)cc1Cl | -3.84% (inactive)
CC(C)Nc1nc(Nc2ccc(C#N)cc2)c2sccc2n1 | -26.4% (inactive)
CCCCNc1cc(C(=O)O)cc(S(N)(=O)=O)c1Oc1ccccc1 | 1.62% (inactive)
CC[N+]1(CC)CC2=Cc3ccccc3CC2C1 (stereo not drawn) | -11.6% (inactive)
Cc1ccc2c(CN3CCN(S(=O)(=O)c4ccc(Cl)cc4)CC3)cc(=O)oc2c1C | -1.82% (inactive)
C#Cc1ccc(NC(=O)C2(C)CCN2C(=O)c2cc(C)n(C)n2)cc1 (stereo not drawn) | -2.6% (inactive)
CCN1C(=O)c2cccc3c(N)ccc(c23)C1=O | -13.8% (inactive)
Cn1c(NCc2ccccc2F)nc2cc(-c3ccsc3)sc2c1=O | -4% (inactive)
Cc1cc2oc(=O)cc(-c3ccccc3)c2c(C)c1-c1ccc(O)cc1 | -5.01% (inactive)
Nc1ccc(-c2c3ccc(=O)cc-3oc3cc(O)ccc23)cc1C(=O)O | -5.54% (inactive)
COC(=O)CNc1cc(S(=O)(=O)N2CCCCC2)ccc1Oc1ccc(C(=O)OC)cc1 | 11.2% (inactive)
COc1ccccc1CNC(=O)Cn1cnnn1 | -10.7% (inactive)

SMILES | activity change, negative = cytotoxicity
COc1ccc(NC(=O)C(CC(=O)O)Cc2ccc(Cl)cc2)cc1 (stereo not drawn) | 12.9% (inactive)
Cc1ccc(OCC(=O)Nc2ccc3c(c2)ncn3C)cc1 | -12.2% (inactive)
COc1ccccc1/C=C/C=N/NC(=O)CCn1cnc2ccccc21 | -31.2% (inactive)
C#Cc1ccc(C(=O)Nc2ccc(N3CCC(C)CC3)c(C(N)=O)c2)cc1 | -15.7% (inactive)
C[C@H]1CN([C@@H](C)CO)S(=O)(=O)c2ccc(C#Cc3ccccc3F)cc2O[C@H]1CN(C)C(=O)c1ccc2c(c1)OCO2 | 25.8% (inactive)
COc1cc(/C=N/NC(=O)c2cc(-c3c(C)nn(-c4ccccc4)c3C)n[nH]2)ccc1O | 2.51% (inactive)
COc1ccc(/C=N/NC(=O)c2cccnc2)cc1CSc1ccccn1 | -16.4% (inactive)
CC#CCOCC1CNC(=O)O1 (stereo not drawn) | -6.75% (inactive)
CCCN1[C@H](C(=O)N2CCOCC2)[C@@H](CO)[C@@H]2Cn3c(ccc(/C=C/c4ccccc4)c3=O)[C@@H]21 | 1.53% (inactive)
O=C(COC(=O)C1CCC1)Nc1cc(S(=O)(=O)N2CCOCC2)ccc1Cl | 9.46% (inactive)
CCOc1ccc(S(=O)(=O)N2CCOCC2)cc1NC(=O)CSCC(=O)Nc1ccc(OC)cc1 | -6.38% (inactive)
COC(=O)[C@H](CCSC)NC(=O)Cn1cc(C)c(=O)[nH]c1=O | -3.37% (inactive)
COCOc1cccc(CN2CCC2(C)C(=O)Nc2ccc(C)c(O)c2)c1 (stereo not drawn) | -20.5% (inactive)
CCN(C(=O)CSc1nnc(C)n1-c1ccc(C)cc1)c1c(N)n(Cc2ccccc2)c(=O)[nH]c1=O | -6.86% (inactive)
COc1ccc(S(=O)(=O)Nc2ccc3c(c2)C(=O)N([C@@H](C)CO)C[C@H](C)[C@H](CN(C)Cc2ccc(Cl)c(Cl)c2)OCCCC[C@@H](C)O3)cc1 | 7.33% (inactive)
Cc1ccc(S(=O)(=O)Nc2ccc3c(c2)C(=O)N([C@@H](C)CO)C[C@H](C)[C@H](CN(C)S(=O)(=O)c2ccc(Cl)cc2)OCCCC[C@@H](C)O3)cc1 | 7.44% (inactive)
COc1ccc(NC(=O)N(C)C[C@H]2Oc3c(cccc3N(C)C)C(=O)N([C@H](C)CO)C[C@H]2C)cc1 | -8.08% (inactive)
Cc1ccc(N2CC(C(=O)N(C)CC(=O)Nc3ccc(Cl)c(C(F)(F)F)c3)CC2=O)cc1 (stereo not drawn) | 11% (inactive)
COc1ccc(OCC(=O)NNC(=O)CCc2ccccc2)cc1 | 17.5% (inactive)
Cn1nc(C(=O)NNC(=O)CCOc2ccc(C(C)(C)C)cc2)c2ccccc2c1=O | -16.7% (inactive)
O=c1cc(-c2ccccc2)[nH]c2ccc(F)cc12 | -11.9% (inactive)
O=C(Nc1ccc(F)cc1)Nc1ccc(N2CCOCC2)c2nonc12 | -14.1% (inactive)
COC(=O)c1ccc(C(=O)NC2CCCc3c2cnn3-c2ccc(C)c(C)c2)cc1 (stereo not drawn) | -8.84% (inactive)
O=C(N/N=C/c1ccccc1OC(F)F)c1cc(-c2ccncc2)nc2ccccc12 | -20.7% (inactive)

— PubChem BioAssay AID743395 (Broad Institute, 2014)
